Results published in the antibiotic and cytotoxicity screens of Wong et al. (2023).
The campaign covered roughly 39,000 compounds. About 3,300 (8.5%) were called active. What follows is part of a selection rich in actives, with near analogues and random picks from the rest.

The compounds below were run on HepG2 (assay: cytotoxicity call (relative viability < 0.9)). Details: 10 µM.
For `C[C@@H]1CCCCO[C@@H](CN(C)C(=O)c2ccccc2)[C@H](C)CN([C@H](C)CO)C(=O)c2cc(NS(=O)(=O)c3ccc(Cl)cc3)ccc2O1`, the cytotoxicity call was “inactive”.
In the case of `O=C(N[C@H]1CC=CC[C@H](CC(=O)N(CCO)Cc2ccccc2)C(=O)N[C@@H](Cc2ccccc2)COC1=O)OCC1c2ccccc2-c2ccccc21`, the cytotoxicity call is reported as “active”.
For `C[C@H](CO)N1C[C@H](C)[C@H](CN(C)C(=O)Nc2ccccc2)Oc2ncc(-c3cccc(C(F)(F)F)c3)cc2C1=O`, the cytotoxicity call was “inactive”.
For `COCCNC(=O)C[C@H]1CC[C@H]2[C@@H](COC[C@H](O)CN2C(=O)Nc2ccc3c(c2)OCO3)O1`, the cytotoxicity call was “inactive”.
With `C[C@H]1CN([C@@H](C)CO)C(=O)Cc2cc(NC(=O)CCN3CCOCC3)ccc2O[C@H]1CN(C)S(=O)(=O)c1cn(C)cn1` the cytotoxicity call was “inactive”.
In the case of `C[C@H](CO)N1C[C@H](C)[C@H](CN(C)Cc2ccc(-c3ccccc3)cc2)Oc2ccc(NC(=O)C3CC3)cc2C1=O`, the cytotoxicity call is reported as “inactive”.
With `Cc1ccc(OC(=O)N(C)C[C@H]2OCc3ccccc3-c3ccccc3C(=O)N([C@H](C)CO)C[C@H]2C)cc1` the cytotoxicity call was “inactive”.
In the case of `C[C@H](O)C#Cc1ccc2c(c1)O[C@H](CN(C)C(=O)c1ccncc1)[C@@H](C)CN([C@@H](C)CO)S2(=O)=O`, the cytotoxicity call is reported as “inactive”.
`C[C@@H]1CN([C@H](C)CO)C(=O)Cc2cc(NS(=O)(=O)c3ccc(F)cc3)ccc2O[C@@H]1CN(C)Cc1ccc(Oc2ccccc2)cc1` was tested, and the cytotoxicity call was “active”.
With `CC[C@@H](Sc1n[nH]c(=O)[nH]c1=O)C(=O)O` the cytotoxicity call was “inactive”.
`CCCCCCCCCCCCCCCC(=O)OCC=C(C)C=CC=C(C)C=CC1=C(C)CCCC1(C)C` was tested, and the cytotoxicity call was “inactive”.
`C[C@@H]1CCCCO[C@@H](CN(C)C(=O)Nc2ccc(C(F)(F)F)cc2)[C@@H](C)CN([C@H](C)CO)C(=O)c2cc(N(C)C)ccc2O1` was tested, and the cytotoxicity call was “inactive”.
With `C[C@H]1CN([C@@H](C)CO)C(=O)c2cc(NS(=O)(=O)c3ccc(Cl)cc3)ccc2O[C@@H]1CN(C)Cc1ccc(Cl)c(Cl)c1` the cytotoxicity call was “active”.
`COc1ccc(S(=O)(=O)N(C)C[C@@H]2Oc3ncc(C#CC4(O)CCCC4)cc3C(=O)N([C@@H](C)CO)C[C@@H]2C)cc1` was tested, and the cytotoxicity call was “inactive”.
In the case of `C[C@@H]1CCCCO[C@H](CN(C)Cc2ccc(C(F)(F)F)cc2)[C@H](C)CN([C@@H](C)CO)C(=O)c2cc(NC(=O)Cc3ccccc3)ccc2O1`, the cytotoxicity call is reported as “inactive”.
`C[C@@H]1CCCCO[C@@H](CN(C)C(=O)Nc2ccccc2)[C@@H](C)CN([C@H](C)CO)C(=O)c2cc(NC(=O)Nc3cccc4ccccc34)ccc2O1` was tested, and the cytotoxicity call was “inactive”.
With `C[C@H](CO)N1C[C@H](C)[C@H](CN(C)C(=O)Nc2ccc(C(F)(F)F)cc2)Oc2ccc(NC(=O)C3CCCCC3)cc2CC1=O` the cytotoxicity call was “inactive”.
With `C[C@H](CO)N1C[C@H](C)[C@@H](CN(C)Cc2ccc(-c3ccccc3)cc2)Oc2ccc(NC(=O)c3ccncc3)cc2C1=O` the cytotoxicity call was “inactive”.
With `Cc1noc(C)c1S(=O)(=O)Nc1ccc2c(c1)C(=O)N([C@H](C)CO)C[C@@H](C)[C@H](CN(C)C(=O)Nc1ccc(F)cc1)OCCCC[C@@H](C)O2` the cytotoxicity call was “inactive”.
With `Nc1nc(=O)c2[nH]c(=O)c(=O)[nH]c2[nH]1` the cytotoxicity call was “inactive”.
In the case of `C[C@@H]1CN([C@H](C)CO)C(=O)c2cccc(NC(=O)c3cnccn3)c2O[C@@H]1CN(C)S(=O)(=O)c1ccc(Cl)cc1`, the cytotoxicity call is reported as “inactive”.
With `C[C@@H]1CN([C@@H](C)CO)C(=O)c2c(c3ccccc3n2C)-c2ccccc2CO[C@@H]1CN(C)C(=O)NC1CCCCC1` the cytotoxicity call was “inactive”.
`COc1ccc([Si](C)(C)[C@H]2[C@H](CC(=O)N(CCO)Cc3ccccc3)O[C@@]3(C(=O)N(Cc4cccc(N5CCOC5=O)c4)c4ccccc43)[C@@H]2C)cc1` was tested, and the cytotoxicity call was “inactive”.
`C[C@H]1CN([C@@H](C)CO)C(=O)c2cc(NS(=O)(=O)c3ccc(F)cc3)ccc2O[C@H]1CN(C)Cc1ccc(Cl)c(Cl)c1` was tested, and the cytotoxicity call was “inactive”.
For `O=C1CC[C@@H](C(=O)O)N1`, the cytotoxicity call was “inactive”.
In the case of `O=C(CSc1nnc(-c2ccccc2)n1C1CCCCC1)Nc1ccc(S(=O)(=O)Nc2ccccn2)cc1`, the cytotoxicity call is reported as “inactive”.
In the case of `Cc1ccc(S(=O)(=O)Nc2ccc3c(c2)C(=O)N([C@@H](C)CO)C[C@@H](C)[C@@H](CN(C)Cc2ccc(Cl)c(Cl)c2)O3)cc1`, the cytotoxicity call is reported as “active”.
`CC(C)NC(=O)[C@@]1(C)c2ccccc2C(=O)N(Cc2cc(C(F)(F)F)cc(C(F)(F)F)c2)[C@H]1c1ccc(CO)cc1` was tested, and the cytotoxicity call was “inactive”.
For `Cc1noc(C)c1NC(=O)Nc1ccc2c(c1)C(=O)N([C@H](C)CO)C[C@H](C)[C@H](CN(C)S(=O)(=O)c1ccccc1)O2`, the cytotoxicity call was “inactive”.
In the case of `Cc1ccc(S(=O)(=O)Nc2ccc3c(c2)C(=O)N([C@H](C)CO)C[C@H](C)[C@H](CN(C)C(=O)Nc2ccc(C(F)(F)F)cc2)OCCCC[C@@H](C)O3)cc1`, the cytotoxicity call is reported as “inactive”.
In the case of `COc1ccc(NC(=O)N(C)C[C@H]2Oc3ccc(NC(=O)CCCCCC(=O)Nc4ccccc4N)cc3CC(=O)N([C@@H](C)CO)C[C@@H]2C)cc1`, the cytotoxicity call is reported as “inactive”.
For `Cc1noc(C)c1S(=O)(=O)Nc1ccc2c(c1)C(=O)N([C@H](C)CO)C[C@H](C)[C@H](CN(C)C(=O)Nc1ccc(C(F)(F)F)cc1)OCCCC[C@H](C)O2`, the cytotoxicity call was “inactive”.
In the case of `COc1ccc(C(=O)Nc2ccc(CN3C(=O)[C@@]4(O[C@@H](CC(=O)N5Cc6ccccc6C[C@H]5CO)[C@H]([Si](C)(C)c5ccc(OC)cc5)[C@H]4C)c4ccccc43)cc2)cc1`, the cytotoxicity call is reported as “inactive”.
For `COc1cccc2c1C(=O)c1c(O)c3c(c(O)c1C2=O)CC(O)(C(C)=O)CC3OC1CC(N)C(O)C(C)O1.Cl` (configuration not stated), the cytotoxicity call was “active”.
For `C[C@H]1CCCCO[C@H](CN(C)Cc2ccc(C(F)(F)F)cc2)[C@@H](C)CN([C@@H](C)CO)C(=O)c2cc(NC(=O)CCC(F)(F)F)ccc2O1`, the cytotoxicity call was “active”.
For `O=C(C=Cc1ccc(O)cc1)c1ccc(O)cc1O`, the cytotoxicity call was “inactive”.
For `CC(C)NC(=O)N(C)C[C@H]1Oc2ccc(NC(=O)c3ccncc3)cc2CC(=O)N([C@H](C)CO)C[C@@H]1C`, the cytotoxicity call was “inactive”.
For `COc1ccc(S(=O)(=O)N(C)C[C@@H]2Oc3c(NC(=O)Nc4cccc5ccccc45)cccc3C(=O)N([C@H](C)CO)C[C@H]2C)cc1`, the cytotoxicity call was “active”.
`COc1ccc(S(=O)(=O)Nc2ccc3c(c2)C(=O)N([C@H](C)CO)C[C@@H](C)[C@@H](CN(C)S(=O)(=O)c2ccc(OC)cc2)O3)cc1` was tested, and the cytotoxicity call was “inactive”.
`CO[C@H]1CN(C)C(=O)c2cc(NC(=O)Nc3cccc(Cl)c3)ccc2OC[C@@H](C)N(C(=O)Nc2c(C)noc2C)C[C@@H]1C` was tested, and the cytotoxicity call was “inactive”.
In the case of `COc1cccc2c1C(=O)c1c(O)c3c(c(O)c1C2=O)C[C@@](O)(C(C)=O)C[C@@H]3O[C@H]1C[C@H](N)[C@H](O)[C@H](C)O1`, the cytotoxicity call is reported as “active”.
In the case of `CCN(CC)CCc1nc(-c2ccccc2)no1.O=C(O)CC(O)(CC(=O)O)C(=O)O`, the cytotoxicity call is reported as “active”.
With `Cc1ccc(S[C@]2(C(=O)NC3CC3)CC(=O)N(Cc3ccccc3C(F)(F)F)[C@@H]2c2ccc(CO)cc2)cc1` the cytotoxicity call was “inactive”.
`C[C@@H]1CCCCO[C@H](CN(C)C(=O)c2ccccc2)[C@H](C)CN([C@@H](C)CO)C(=O)c2cc(NS(=O)(=O)c3ccc(F)cc3)ccc2O1` was tested, and the cytotoxicity call was “inactive”.
In the case of `C[C@@H]1CN([C@@H](C)CO)C(=O)c2cc(NC(=O)Cc3ccccc3)ccc2O[C@@H](C)CCCCO[C@@H]1CN(C)C(=O)C1CCCCC1`, the cytotoxicity call is reported as “inactive”.
In the case of `COc1cccc(S(=O)(=O)Nc2ccc3c(c2)C(=O)N(C)C[C@H](OC)[C@H](C)CN(C(=O)Cc2cccnc2)[C@@H](C)CO3)c1`, the cytotoxicity call is reported as “inactive”.
For `CCCCCOc1ccc(-c2ccc(-c3ccc(C(=O)N[C@H]4C[C@@H](O)[C@@H](O)NC(=O)[C@@H]5[C@@H](O)[C@@H](C)CN5C(=O)[C@H]([C@@H](C)O)NC(=O)[C@H]([C@H](O)[C@@H](O)c5ccc(O)cc5)NC(=O)[C@@H]5C[C@@H](O)CN5C(=O)[C@H]([C@@H](C)O)NC4=O)cc3)cc2)cc1`, the cytotoxicity call was “active”.
In the case of `Cc1ccc(S(=O)(=O)N(C)C[C@@H]2OCCCC[C@H](C)Oc3ccc(NC(=O)CCC(F)(F)F)cc3C(=O)N([C@@H](C)CO)C[C@@H]2C)cc1`, the cytotoxicity call is reported as “active”.
In the case of `CCCCc1oc2ccc(NS(C)(=O)=O)cc2c1C(=O)c1ccc(OCCCN(CCCC)CCCC)cc1.Cl`, the cytotoxicity call is reported as “active”.
`COc1ccc(NC(=O)Nc2ccc3c(c2)C(=O)N([C@H](C)CO)C[C@@H](C)[C@@H](CN(C)S(C)(=O)=O)O3)cc1` was tested, and the cytotoxicity call was “inactive”.
For `O=C(C[C@@H]1CC[C@@H](NC(=O)Cc2ccccn2)[C@@H](CO)O1)NCCc1ccncc1`, the cytotoxicity call was “inactive”.
For `C[C@@H]1CCCCO[C@@H](CN(C)CC2CC2)[C@H](C)CN([C@H](C)CO)C(=O)c2cc(NC(=O)Nc3ccc(C(F)(F)F)cc3)ccc2O1`, the cytotoxicity call was “inactive”.
With `C[C@H](CO)N1C[C@H](C)[C@@H](CN(C)Cc2ccc(-c3ccccc3)cc2)Oc2c(NC(=O)c3ccc(-c4nccs4)cc3)cccc2C1=O` the cytotoxicity call was “inactive”.
In the case of `CCC1(O)C(=O)OCc2c1cc1n(c2=O)Cc2cc3cc(O)ccc3nc2-1` (configuration not stated), the cytotoxicity call is reported as “inactive”.
For `C[C@@H]1CN([C@H](C)CO)C(=O)c2cccc(NC(=O)Nc3cccc4ccccc34)c2O[C@H]1CN(C)C(=O)Nc1ccc(C(F)(F)F)cc1`, the cytotoxicity call was “inactive”.
`Cc1noc(C)c1S(=O)(=O)Nc1ccc2c(c1)CC(=O)N([C@@H](C)CO)C[C@H](C)[C@@H](CN(C)S(=O)(=O)c1ccc(Cl)cc1)O2` was tested, and the cytotoxicity call was “inactive”.
With `CC(=O)c1cc2c(cc1O)OC(C)(C)C=C2` the cytotoxicity call was “inactive”.
For `C[C@H]1CC=CC[C@H](c2cccc(Cl)c2)NC(=O)[C@H](Cc2ccccc2)N(C)C(=O)c2ccccc2O1`, the cytotoxicity call was “inactive”.
In the case of `CCn1cc(-c2ccc3ccccc3n2)c(=S)c2ccccc21`, the cytotoxicity call is reported as “active”.
With `CC(C)(C)C1CCC(OC[C@@H](O)CN2CCC(CN3C(=O)c4cccc5cccc(c45)C3=O)CC2)CC1` (some centres not stated) the cytotoxicity call was “active”.
`C[C@@H]1CN([C@@H](C)CO)C(=O)Cc2cc(NC(=O)CCN3CCOCC3)ccc2O[C@@H]1CN(C)C(=O)NC1CCCCC1` was tested, and the cytotoxicity call was “inactive”.
`C[C@@H]1CN([C@H](C)CO)C(=O)CCCn2nncc2CO[C@@H]1CN(C)C(=O)c1ccc(N2CCN(C)CC2)cc1` was tested, and the cytotoxicity call was “inactive”.
